Screening data as filed in PubChem.
Compounds with a hit are over-represented: about 21% of the library has one in this group of screens.
DRD3 agonist = qHTS of D3 Dopamine Receptor Agonist: qHTS | D3R DiscoveRx beta-arrestin cells, luminescence, 90 min | D(3) dopamine receptor (Homo sapiens), P35462 | max activation, % | 410,000 tested, 0.58% active; in the data active = max activation above about 30%
Target sequence (P35462 whole entry, looked up): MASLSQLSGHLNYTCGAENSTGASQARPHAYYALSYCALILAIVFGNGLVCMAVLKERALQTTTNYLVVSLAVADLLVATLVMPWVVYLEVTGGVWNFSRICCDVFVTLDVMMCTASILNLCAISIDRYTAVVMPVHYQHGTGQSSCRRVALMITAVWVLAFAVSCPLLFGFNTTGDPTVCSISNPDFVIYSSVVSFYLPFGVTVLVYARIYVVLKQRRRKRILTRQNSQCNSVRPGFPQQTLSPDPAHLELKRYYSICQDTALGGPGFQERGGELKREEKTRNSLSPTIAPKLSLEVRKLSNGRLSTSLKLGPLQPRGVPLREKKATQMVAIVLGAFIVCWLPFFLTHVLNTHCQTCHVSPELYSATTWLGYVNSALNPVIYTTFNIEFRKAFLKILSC
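Agonist mode: compounds and dopamine controls were applied to plated cells for 90 min at 37 degrees C after an overnight attachment at 1500 cells/well. Luminescent read-out followed 30 - 60 minutes at room temperature with DiscoveRx detection reagent.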
IL-1B inflam inh = qHTS for Inhibitors of Inflammasome Signaling: IL-1-beta AlphaLISA Primary Screen; THP-1 LPS/ATP IL-1B secretion, AlphaLISA, 16 h; stronger effect = lower value; activity change, % at 57.5 µM; 360,000 tested, 4.7% active; AID 743279, 2014; in the data active = activity change below about -50%; inconclusive = mostly about -30% to -49%
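Secreted IL-1B measured by AlphaLISA bead assay after 16 h compound exposure of THP-1 cells; compounds (final up to 57.5 uM) added 1 h before LPS (250 ng/mL) and ATP (1.25 mM) stimulation; lower signal means less secretion.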
DRD3 antagonist = qHTS of D3 Dopamine Receptor Antagonist: qHTS | max response, negative = inhibition, % | D3R cells, DiscoveRx beta-arrestin luminescence, antagonist mode; stronger effect = lower value | 360,000 tested, 2.5% active | D(3) dopamine receptor (Homo sapiens), P35462; in the data active = max response below about -50%; inconclusive = no clear call, values can overlap the other calls
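Cells plated overnight at 1500 cells/well, then exposed to library compounds with dopamine controls for 90 minutes at 37 degrees C. DiscoveRx reagent added for 30–60 minutes at room temperature; luminescence read, quantitative HTS format.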
TDP1 cell CPT = qHTS for Inhibitors of human tyrosyl-DNA phosphodiesterase 1 (TDP1): qHTS in cells in presence of CPT; Potency, µM (top dose mostly 46.2 µM), most hits filed as inhibitors; chicken DT40 Tdp1-/-;hTDP1 cells + 20 nM CPT, ATP luminescence, 48 h; AID 686979, 2013; 420,000 tested, 12% active; note: nearly all actives have a fitted effect of over 55% in size
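Chicken DT40 Tdp1-/- cells stably complemented with human TDP1 were seeded at 400 cells/well in medium containing 20 nM camptothecin, exposed to pin-transferred compounds, and grown at 37 °C for at least 48 hr. Viability was read as ATP luminescence.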
ClpP mod = qHTS Assay for Activators of ClpP; purified B. subtilis ClpP, FRET peptide cleavage, 20 min; AID 651965, 2013; Potency, µM (top dose mostly 57.5 µM); 340,000 tested, 1.9% active; active = well fitted falling curve with a large enough effect; inconclusive = small, poorly fitted or top-dose-only effect; inactive = no such curve, though single readings can be large or run the other way; note: the source files actives as falling curves though it sought activators and does not explain the sign; nearly all actives have a fitted effect of over 65% in size
Target sequence (P80244 whole entry, looked up): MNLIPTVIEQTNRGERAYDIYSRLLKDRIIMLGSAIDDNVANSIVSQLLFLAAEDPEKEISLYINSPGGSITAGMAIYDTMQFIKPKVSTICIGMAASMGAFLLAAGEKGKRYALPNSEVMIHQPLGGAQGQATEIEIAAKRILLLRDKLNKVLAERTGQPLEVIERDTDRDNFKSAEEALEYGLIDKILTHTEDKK
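ClpP 10 microg/mL final, pH 8 Tris/KCl buffer with BSA, glycerol, Tween-20; compound pinned in; FRET-FV substrate; RT 20 min; Ex320/Em430; ΔFRET vs ADEP 5.8 microM, DMSO, no enzyme.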
TDP1 cell noCPT = qHTS for Inhibitors of human tyrosyl-DNA phosphodiesterase 1 (TDP1): qHTS in cells in absence of CPT. DT40 Tdp1-/- hTDP1 cells, no CPT, ATP luminescence, 48 h. Potency, µM (series often up to 46.2 µM), usual class: inhibitors. 420,000 tested, 15% active. AID 686978, 2013; note: nearly all actives have a fitted effect of over 55% in size
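DT40 Tdp1-/-;hTDP1 cells, no CPT (DMSO vehicle only), 400 cells/well; compounds pin-transferred; ≥48 hr, 37 °C; CellTiter-Glo 30 min RT dark, luminescence read.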
A number is an active result; . = inactive; ? = inconclusive; / = no result given. Unless noted, calls come from the whole dose curve; as a rule, active = well fitted inhibition curve with a large enough effect; inconclusive = small, poorly fitted or top-dose-only effect; inactive = flat fitted curve, though single readings scatter.

SMILES	DRD3 agonist	IL-1B inflam inh	DRD3 antagonist	TDP1 cell CPT	ClpP mod	TDP1 cell noCPT
Cc1nc2cc(NC(=O)Nc3ccc(Br)cc3)ccc2o1	.	.	.	?	/	23.1µM
C/C(=N/Nc1ccc(C(=O)O)cc1)c1ccc(O)c(O)c1O	.	.	.	15µM	.	15µM
CCCCCCCNC(=O)C1(CC2CC(c3ccc(Cl)cc3)=NO2)CCNCC1 (configuration not stated)	.	-84	.	8.2µM	.	10µM
NC(=S)N/N=C\c1ccc(-c2cccc(Cl)c2Cl)o1	.	.	.	5.2µM	.	4.6µM
COc1ccc(C(=O)NCC(c2ccco2)S(=O)(=O)c2cccs2)cc1OC (configuration not stated)	.	/	/	?	.	?
CC(=O)Nc1ccc2c(c1)N(C(=O)CN(C)C)c1ccccc1CC2	.	.	.	.	.	.
Cc1onc(-c2ccccc2Cl)c1C(=O)Nc1ccccc1C(=O)NC(C)C	.	?	.	3.26µM	.	2.31µM
COc1cc(CCC(=O)NCc2ccc3c(c2)CCN3C(=O)c2ccccc2)cc(OC)c1OC	.	/	/	.	.	.
CCOC(=O)C1(CCOC)CCN(Cc2ccncc2)CC1	.	.	.	.	/	.
CCCCCCCCCC(=O)N[C@@H]1c2cc(OC)c(OC)cc2C[C@H]1O	.	.	.	?	.	16µM
COCCCn1c(=N)c(C(=O)NC2CCCC2)cc2c(=O)n3ccccc3nc21	.	/	/	.	.	.
CCCCCCN1C[C@H](n2cc(COC(=O)c3ccccc3)nn2)[C@@H](O)C[C@@H]1c1ccccc1	.	.	.	?	.	23µM
CCOCCCn1c(SCC(=O)Nc2cccc(OC)c2)nc2ccccc2c1=O	.	.	.	?	.	?
CC1Cc2ccccc2N1C(=O)Cn1nnc(-c2ccccc2NC(=O)C2CCC2)n1 (configuration not stated)	.	.	-98	?	.	15µM
O=C(CSc1nccn1Cc1ccco1)Nc1cccc(F)c1	.	.	.	?	.	?
O=C([O-])c1cc(-c2ccccc2)cc(-c2ccccc2)[n+]1CCc1ccc(Cl)cc1	.	?	.	4.6µM	.	6.5µM
CCOC(=O)Cc1[nH]nc2c1C(c1ccsc1)C(C#N)=C(N)O2 (configuration not stated)	.	-64.8	.	?	/	?
O=C(CCC(=O)c1cccs1)NNC(=O)c1ccccc1Cl	.	.	.	.	.	.
CN(Cc1ccc(Cl)cc1Cl)C(=O)CN1C(=O)NC2(CCCC2)C1=O	.	.	.	.	25µM	?
COc1cc(OC)c(/C=C/c2ccc3ccccc3n2)c(OC)c1	/	/	/	0.1µM	.	0.1µM
CC(C)(C)OC(=O)N[C@@H](COCc1ccccc1)C(=O)N[C@@H](CO)[C@H](O)[C@@H]1C[C@@H]1C(=O)NC1CCCCC1	.	.	.	?	.	.
CC(C)n1c(SCC(=O)NC2CC2)nnc1C1CC1	.	.	.	.	.	.
COC(=O)CCc1sc(NC2CCCCC2)nc1-c1ccc(OC)cc1	.	.	?	21µM	.	18µM
COc1cccc(N2C(=O)CC(N3CCN(CCN=CC4=C(O)CC(C)(C)CC4=O)CC3)C2=O)c1 (configuration not stated)	.	.	.	.	/	.
CCCNC(=O)c1ccc2c(=O)n3c(-c4ccc(C)cc4)csc3nc2c1	.	.	?	.	.	.
SMILES	DRD3 agonist	IL-1B inflam inh	DRD3 antagonist	TDP1 cell CPT	ClpP mod	TDP1 cell noCPT
COc1ccc(CN(C(=O)c2snc(C(N)=O)c2N)C(C(=O)NC2CCCC2)c2ccco2)cc1 (configuration not stated)	.	?	.	.	/	?
O=C(CCC(=O)c1cccs1)NNC(=O)c1cccc(Cl)c1	.	.	.	?	/	23µM
c1nc(CCO[C@H]2CCCCO2)cc2cc3c(cc12)OCO3	.	.	.	?	.	?
O=C(c1ccncc1)N1CCC2(CC1)CCN(c1ccccc1)CC2	/	/	/	.	/	?
CC1CCc2c(C(=O)NCc3ccco3)csc2C1 (configuration not stated)	.	-79	.	?	/	15µM
COc1ccc(CN2CCC3(CCC(CNC(=O)c4ccnn4C)O3)CC2)c(C)c1C (configuration not stated)	/	/	/	.	/	?
Cc1c(-n2c(SCC(C)C)nc3ccccc3c2=O)c(=O)n(-c2ccccc2)n1C	.	.	.	?	.	?
COc1cc(/C=C2\CCC(C3CCCC3)C2=O)cc(OC)c1OC (configuration not stated)	.	.	.	?	/	16µM
Cc1cc(OCC(=O)Nc2ccncc2)c(C)cc1Br	.	.	.	?	.	.
Cn1cccc1C(=O)N1CCC2(CC1)CN(C(=O)Nc1ccccc1)C2	/	/	/	.	/	.
O=C/C(=C\Nc1ccc(S(=O)(=O)CCO)cc1)c1nc2cc(Cl)ccc2o1	.	.	-51	.	/	.
COc1ccc(Nc2ncnc3c2cnn3-c2ccc(C)cc2)cc1Cl	.	/	/	?	.	23.1µM
COc1cc(C2Nc3ccc4ncccc4c3C3=C2C(=O)CCC3)cc(OC)c1O (configuration not stated)	.	.	.	5.2µM	.	5.2µM
Cc1cc(/C=C(\C#N)C(=O)N2CCCCC2)cc(C)c1O	.	.	.	18µM	/	26µM
O=C(N/N=C(\CC(=O)c1cccs1)C(F)(F)F)c1ccncc1	.	/	.	.	/	.
COc1ccc(-c2cc(C(F)(F)F)nc(SCC(=O)Nc3ccc(O)cc3)n2)cc1OC	.	/	/	/	.	/
CC(C)CCNc1nc(Nc2ccccc2)c2cnn(C)c2n1	.	/	/	23µM	.	23µM
Cc1nc2ccsc2c(=O)n1-c1cccc(Cl)c1	.	.	.	.	.	.
CC(C(=O)NC1CCCC1)N1CCN(S(=O)(=O)c2ccc(C(C)(C)C)cc2)CC1 (configuration not stated)	.	.	?	21µM	.	10µM
CCOC(=O)N1CCN(C(=O)c2ccc3c(c2)N(Cc2ccccc2F)C(=O)c2ccccc2S3(=O)=O)CC1	.	/	/	.	.	?
CC(C)c1cnc2c(c1SCC(=O)Nc1ccc(C(N)=O)cc1)c(=O)n(C)c(=O)n2C	.	/	/	.	.	?
COc1cccc(NC(=O)CCC2CCN(C(=O)C3CC=CCC3)CC2)c1 (configuration not stated)	.	.	.	?	.	?
